Compound activity: PubChem BioAssay, National Center for Advancing Translational Sciences (NCATS)
TGFb SMAD3 inh = qHTS for Inhibitors of TGF-b; 410,000 tested, 1.2% active; AID 588855, 2011; HepG2 CAGA-GFP TGF-b/SMAD3 reporter, GFP fluorescence, 18 h; TGF-beta stimulated, 500 pg/mL final; Potency, µM (titrated, usually from 46.1 µM), hits mostly inhibitors; further: nearly all actives have a fitted effect of over 65% in size
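Per well, imaged GFP fluorescence of HEPG2 CAGA-GFP cells gives the signal; cells get compound, then TGF-beta (500 pg/mL final), 18 h at 37 degrees C; %Activity versus -TGF-beta and +DMSO controls.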
S2 tox = Viability Counterscreen for Primary qHTS for Inhibitors of ATXN expression | S2 cells (HEK-293 line with an ATXN2-luciferase reporter) viability, CellTiter-Fluor protease fluorescence, 24 h | Potency, µM (highest dose often 56.7 µM), most hits filed as cytotoxic | 400,000 tested, 0.49% active; further: nearly all actives have a fitted effect of over 40% in size
DRD3 agonist = qHTS of D3 Dopamine Receptor Agonist: qHTS. 410,000 tested, 0.58% active. D(3) dopamine receptor (Homo sapiens), P35462. AID 652048, 2013. max activation, %. D3R DiscoveRx beta-arrestin cells, luminescence, 90 min; in the data active means max activation above about 30%
Target sequence (P35462 whole entry, looked up): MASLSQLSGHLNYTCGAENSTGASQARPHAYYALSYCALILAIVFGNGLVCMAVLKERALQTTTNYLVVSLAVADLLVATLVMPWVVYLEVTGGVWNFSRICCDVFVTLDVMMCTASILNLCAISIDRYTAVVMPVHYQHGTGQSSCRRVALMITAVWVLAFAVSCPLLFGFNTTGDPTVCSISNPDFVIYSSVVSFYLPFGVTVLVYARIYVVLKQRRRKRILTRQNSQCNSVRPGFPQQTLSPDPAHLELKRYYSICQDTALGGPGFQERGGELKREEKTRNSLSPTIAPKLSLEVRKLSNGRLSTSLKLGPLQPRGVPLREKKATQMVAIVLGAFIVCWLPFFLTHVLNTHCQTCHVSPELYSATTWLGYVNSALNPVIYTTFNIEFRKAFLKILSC
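Agonist mode: compounds and dopamine controls were applied to plated cells for 90 min at 37 degrees C after an overnight attachment at 1500 cells/well. Luminescent read-out followed 30 - 60 minutes at room temperature with DiscoveRx detection reagent.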
ATXN2 expr inh = Primary qHTS for Inhibitors of ATXN expression. HEK-293 ATXN2-luciferase reporter, luminescence, 24 h. Potency, µM (series often up to 57 µM), usual class: inhibitors. 360,000 tested, 0.72% active. AID 1745845, 2022; further: nearly all actives have a fitted effect of over 55% in size
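qHTS (up to 57 uM final) was run with 24 h compound exposure of reporter cells at 37 °C. Each well was multiplexed: SteadyGlo luminescence measured ATXN2-luciferase expression after a fluorogenic Gly-Phe-AFC viability readout (25 uM final).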
HepG2 tox = qHTS for Inhibitors of TGF-b: Cytotox Counterscreen | HepG2 CAGA-GFP viability, ATP luminescence, 18 h | Potency, µM (doses to about 46.1 µM), hits mostly cytotoxic | 410,000 tested, 0.76% active
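CellTiter-Glo luminescence gave cytotoxicity after 18 hours at 37 degrees C. The cells were HepG2 CAGA-GFP in 1% FBS DMEM, stimulated with 500 pg/mL TGF-beta after compound addition. %Activity was normalised to no-cell wells (complete cell-killing) and DMSO (no toxicity), and curves were fitted and classified.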
D3 antag = qHTS of D3 Dopamine Receptor Antagonist: qHTS. D3R cells, DiscoveRx beta-arrestin luminescence, antagonist mode; active compounds read low. 360,000 tested, 2.5% active. max response, negative = inhibition, %; in the data active means max response below about -50%; inconclusive means no clear call, values can overlap the other calls
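Cells expressing the human receptor were seeded at 1500 cells/well, incubated overnight at 37 degrees C in 5% CO2, then exposed to library compounds with dopamine controls for 90 minutes at 37 degrees C before luminescent detection.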
Of the large screens only hits and unclear results are named; the others gave an inactive call. Rows were chosen to be rich in hits. Some 4.8% of all compounds tested hit in one or more screens of this group. Unless noted, the call rests on the fitted dose curve; in most records, active means well fitted curve in the direction sought with a large enough effect; inconclusive means small, poorly fitted or top-dose-only effect, or another doubt; inactive means no such curve, though single readings can be large; an effect the other way counts as inactive or inconclusive.

C#CC(C)(CC)OC(=O)c1ccccc1C(=O)O (configuration not stated)	none (no result: TGFb SMAD3 inh, DRD3 agonist, HepG2 tox, D3 antag)
COC(=O)C1CCCCN1Cc1ccc2c(c1)CN(Cc1cnn(-c3ccccc3)c1)CCO2 (configuration not stated)	none (no result: TGFb SMAD3 inh, DRD3 agonist, ATXN2 expr inh, HepG2 tox, D3 antag)
Cc1cccc(N2CCN(C(=O)c3sc4nc5n(c(=O)c4c3C)CCC5)CC2C)c1 (configuration not stated)	TGFb SMAD3 inh inconclusive (no result: S2 tox, ATXN2 expr inh, D3 antag)
O=C1C(=O)c2ccc(-c3ccccc3)cc2-c2ccccc21	TGFb SMAD3 inh inconclusive, S2 tox 5.62µM, ATXN2 expr inh inconclusive, HepG2 tox 2.51µM, D3 antag inconclusive
CCc1nn(CC(=O)N(C)Cc2ccccc2)c(=O)c2cc3sccc3n12	TGFb SMAD3 inh inconclusive (no result: S2 tox, ATXN2 expr inh, D3 antag)
CCN(CC1COc2ccccc2O1)C(=O)CN1C(=O)NC(C)(c2ccccc2)C1=O (configuration not stated)	DRD3 agonist 55
Oc1cccc(-c2nc3c4c(ncn3n2)-c2ccccc2CC42CCCC2)c1	TGFb SMAD3 inh inconclusive, S2 tox inconclusive, DRD3 agonist 83, ATXN2 expr inh inconclusive
CCc1ccc2c(c1)N(CC(C)CN(C)C)c1ccccc1S2 (configuration not stated)	none (no result: TGFb SMAD3 inh, S2 tox, ATXN2 expr inh, HepG2 tox, D3 antag)
Cc1ccc(C)c(Cn2c(=O)n(CCCC(=O)NCc3ccc4c(c3)OCO4)c(=O)c3sccc32)c1	none (no result: S2 tox, ATXN2 expr inh, D3 antag)
CCOc1ccccc1NC(=O)c1c(NCc2cccs2)sc2c1CCCCC2	TGFb SMAD3 inh 18µM, S2 tox inconclusive, ATXN2 expr inh inconclusive (no result: D3 antag)
Cc1ccc(-c2csc(NC(=O)c3ccc(-c4ccccc4)cc3)n2)o1	TGFb SMAD3 inh 13µM, S2 tox inconclusive
CCCCCCCCCCCCCCCCCC(=O)OCCO	none (no result: TGFb SMAD3 inh, ATXN2 expr inh, HepG2 tox, D3 antag)
Nc1c(C(=O)c2ccccc2)sc2c1c(=O)[nH]c(=O)n2-c1ccccc1	TGFb SMAD3 inh inconclusive, D3 antag -53
Cc1c(C(=O)N2CCN(c3ccccn3)CC2)oc2c(F)cccc12	DRD3 agonist 60.0
O=C(COc1ccc(Br)cc1)NNC(=S)NCc1ccccc1	TGFb SMAD3 inh inconclusive, D3 antag -68
Cc1nnc2sc(COc3ccccc3)nn2c1=O	none
Cc1ccccc1C(=O)Nc1nnc2n1CCS2	none (no result: D3 antag)
Cc1ccccc1CNC(=O)c1oc2c(c1C)-c1nn(Cc3ccc(Cl)cc3)cc1CC2	none (no result: S2 tox, ATXN2 expr inh, D3 antag)
CC(C)C[C@@H](CN1CCC[C@@H]1CN1C(=S)NC[C@@H]1Cc1ccc(O)cc1)N1C[C@H](Cc2ccc(O)cc2)N(CCc2ccccc2)C1=S	TGFb SMAD3 inh 13µM, S2 tox 28µM
Cc1ccc(Cl)cc1-c1cc(C(=O)NCC2CCCCC2)[nH]n1	S2 tox inconclusive, D3 antag -69.9
CCOc1cc(CN2CCN(Cc3ccc(C)o3)C(CCO)C2)ccc1OC (configuration not stated)	none (no result: ATXN2 expr inh)
Cc1oc(-c2ccccc2F)nc1CS(=O)(=O)CC(=O)NC(C)CCc1ccccc1 (configuration not stated)	TGFb SMAD3 inh inconclusive, D3 antag inconclusive
Clc1ccc2c(N/N=C/c3ccc(Br)cc3)ccnc2c1	S2 tox inconclusive
CSCCC(NC(=O)c1ccc([N+](=O)[O-])cc1Cl)C(=O)OCC(=O)NCCCc1ccccc1 (configuration not stated)	TGFb SMAD3 inh 16µM, D3 antag inconclusive
O=C(Nc1ccc(-c2nc3ccccc3[nH]2)cc1)c1ccc2c(c1)OCO2	TGFb SMAD3 inh 7.9µM, S2 tox inconclusive, HepG2 tox 8.9µM
